Source: PMC7862700, “An all-to-all approach to the identification of sequence-specific readers for epigenetic DNA modifications on cytosine”

What was measured:
Assay in all cases: DAPPL (digital affinity profiling via proximity ligation, sequencing); 10 mM Tris-HCl pH 7.5, 50 mM NaCl, 1 mM DTT, 4% glycerol, room temperature, 30 min; GST-TFs on glutathione beads, 16-mer random dsDNA library, 0.1% formaldehyde crosslink after washing; high values mean tight binding
FLI1 = biological target: T1, FLI1 (Homo sapiens, UniProt Q01543 1-452); settings: protein: recombinant; tags: N-terminal GST; dsDNA, one strand shown
T1 sequence: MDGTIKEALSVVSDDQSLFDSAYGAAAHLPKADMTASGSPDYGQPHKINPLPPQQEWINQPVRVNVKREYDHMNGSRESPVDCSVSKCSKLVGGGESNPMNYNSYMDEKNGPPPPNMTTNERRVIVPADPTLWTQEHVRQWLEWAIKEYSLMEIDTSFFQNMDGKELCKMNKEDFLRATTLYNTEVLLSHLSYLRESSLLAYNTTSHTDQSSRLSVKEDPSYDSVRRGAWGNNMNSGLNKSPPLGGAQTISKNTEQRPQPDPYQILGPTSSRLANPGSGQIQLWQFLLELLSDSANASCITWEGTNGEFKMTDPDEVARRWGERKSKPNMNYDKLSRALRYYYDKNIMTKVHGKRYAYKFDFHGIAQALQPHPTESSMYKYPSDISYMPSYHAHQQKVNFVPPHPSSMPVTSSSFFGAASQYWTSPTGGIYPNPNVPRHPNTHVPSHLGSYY
In short: (§1)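 The binding signal reported is, for every hexamer, its read frequency for a factor over its read frequency for the tag-only sample. Reads came from pools of yeast-expressed, GST-fused human transcription factors on glutathione beads, barcoded with DNA and mixed with that sample, which were incubated with 200 nmole of a random double-stranded 16-mer DNA library in Tris/NaCl/DTT/glycerol buffer at room temperature for 30 min. After washing, the pools were crosslinked with 0.1% formaldehyde, proximity-ligated with BsaI/T4 ligase for 1 h at 37 °C, PCR-amplified and sequenced on an Illumina NextSeq500.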

ELK1 = biological target: T2, ELK1 (Homo sapiens, UniProt P19419 1-428); settings: protein: recombinant; tags: N-terminal GST; dsDNA, one strand shown
T2 sequence: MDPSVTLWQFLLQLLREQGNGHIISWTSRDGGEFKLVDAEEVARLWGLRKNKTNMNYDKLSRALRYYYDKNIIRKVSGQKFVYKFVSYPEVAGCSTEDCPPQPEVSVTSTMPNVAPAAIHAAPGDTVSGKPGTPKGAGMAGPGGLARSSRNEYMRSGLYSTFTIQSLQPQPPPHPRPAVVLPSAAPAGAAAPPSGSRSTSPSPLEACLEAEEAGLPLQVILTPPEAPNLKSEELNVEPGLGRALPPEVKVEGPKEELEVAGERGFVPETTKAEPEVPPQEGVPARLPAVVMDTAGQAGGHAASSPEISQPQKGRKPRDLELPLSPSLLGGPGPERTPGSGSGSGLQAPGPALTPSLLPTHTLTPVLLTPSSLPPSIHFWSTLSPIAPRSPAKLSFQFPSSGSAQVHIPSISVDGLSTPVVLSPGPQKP
In short: as §1

GABPA = biological target: T3, GABPA (Homo sapiens, UniProt Q06546 1-454); settings: protein: recombinant; tags: N-terminal GST; dsDNA, one strand shown
T3 sequence: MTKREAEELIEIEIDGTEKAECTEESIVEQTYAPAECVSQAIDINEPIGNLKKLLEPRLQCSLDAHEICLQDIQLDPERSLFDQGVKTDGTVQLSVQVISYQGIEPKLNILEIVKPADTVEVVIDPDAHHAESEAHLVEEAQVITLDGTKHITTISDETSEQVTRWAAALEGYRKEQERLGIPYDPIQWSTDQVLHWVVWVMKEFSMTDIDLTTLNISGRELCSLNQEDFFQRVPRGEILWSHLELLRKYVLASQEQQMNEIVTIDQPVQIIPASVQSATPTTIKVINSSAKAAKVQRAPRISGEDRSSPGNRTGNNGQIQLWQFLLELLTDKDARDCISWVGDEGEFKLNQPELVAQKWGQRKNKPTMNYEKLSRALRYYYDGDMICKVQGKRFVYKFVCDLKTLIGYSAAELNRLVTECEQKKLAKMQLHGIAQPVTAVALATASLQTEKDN
In short: as §1

ERG = biological target: T4, ERG (Homo sapiens, UniProt P11308 1-479); settings: protein: recombinant; tags: N-terminal GST; dsDNA, one strand shown
T4 sequence: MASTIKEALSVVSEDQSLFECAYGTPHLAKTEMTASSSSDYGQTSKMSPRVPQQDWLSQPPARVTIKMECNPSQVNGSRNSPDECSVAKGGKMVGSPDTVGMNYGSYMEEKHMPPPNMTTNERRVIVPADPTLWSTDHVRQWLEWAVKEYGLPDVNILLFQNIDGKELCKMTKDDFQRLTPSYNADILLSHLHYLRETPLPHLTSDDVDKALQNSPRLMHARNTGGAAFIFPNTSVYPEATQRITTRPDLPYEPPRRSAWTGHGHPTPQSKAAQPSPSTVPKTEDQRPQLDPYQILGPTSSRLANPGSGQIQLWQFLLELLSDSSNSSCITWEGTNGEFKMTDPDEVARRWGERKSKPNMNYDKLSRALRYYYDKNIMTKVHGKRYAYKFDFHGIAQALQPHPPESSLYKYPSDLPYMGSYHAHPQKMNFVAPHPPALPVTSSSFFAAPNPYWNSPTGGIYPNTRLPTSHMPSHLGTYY
In short: as §1

ELF1 = ELF1 (Homo sapiens, UniProt P32519 1-619); settings: protein: recombinant; tags: N-terminal GST; dsDNA, one strand shown
Sequence of ELF1 (P32519 whole entry): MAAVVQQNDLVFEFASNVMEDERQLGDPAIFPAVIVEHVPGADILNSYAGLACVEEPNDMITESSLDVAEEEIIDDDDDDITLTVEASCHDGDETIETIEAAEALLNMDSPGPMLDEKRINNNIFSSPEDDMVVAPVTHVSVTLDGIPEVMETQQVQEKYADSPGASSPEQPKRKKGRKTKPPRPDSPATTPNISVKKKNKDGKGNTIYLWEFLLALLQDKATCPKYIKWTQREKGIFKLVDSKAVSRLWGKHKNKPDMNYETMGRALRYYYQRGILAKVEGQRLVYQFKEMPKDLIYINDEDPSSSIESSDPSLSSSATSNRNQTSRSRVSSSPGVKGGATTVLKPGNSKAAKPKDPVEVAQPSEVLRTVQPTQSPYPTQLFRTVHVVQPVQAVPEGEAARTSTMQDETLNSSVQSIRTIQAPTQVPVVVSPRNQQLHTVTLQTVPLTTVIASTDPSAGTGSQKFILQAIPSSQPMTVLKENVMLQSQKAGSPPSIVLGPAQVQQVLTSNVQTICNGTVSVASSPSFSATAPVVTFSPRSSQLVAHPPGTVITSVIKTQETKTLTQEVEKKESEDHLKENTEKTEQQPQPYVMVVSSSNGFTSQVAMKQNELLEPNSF
In short: as §1

EHF = biological target: T5, EHF (Homo sapiens, UniProt Q9NZC4 1-300); settings: protein: recombinant; tags: N-terminal GST; dsDNA, one strand shown
T5 sequence: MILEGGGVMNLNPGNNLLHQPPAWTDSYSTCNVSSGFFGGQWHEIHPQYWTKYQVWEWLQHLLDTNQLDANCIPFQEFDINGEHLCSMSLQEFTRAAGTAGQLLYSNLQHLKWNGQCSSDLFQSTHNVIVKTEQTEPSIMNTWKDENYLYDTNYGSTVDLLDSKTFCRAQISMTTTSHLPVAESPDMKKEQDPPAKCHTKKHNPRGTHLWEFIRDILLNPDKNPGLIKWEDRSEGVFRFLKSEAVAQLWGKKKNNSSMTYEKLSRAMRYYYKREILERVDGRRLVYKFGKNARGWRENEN
In short: as §1

SPI1 = SPI1 (Homo sapiens, UniProt P17947 1-270); settings: protein: recombinant; tags: N-terminal GST; dsDNA, one strand shown
In short: as §1

SPIB = SPIB (Homo sapiens, UniProt Q01892 1-262); settings: protein: recombinant; tags: N-terminal GST; dsDNA, one strand shown
Sequence of SPIB (Q01892 whole entry): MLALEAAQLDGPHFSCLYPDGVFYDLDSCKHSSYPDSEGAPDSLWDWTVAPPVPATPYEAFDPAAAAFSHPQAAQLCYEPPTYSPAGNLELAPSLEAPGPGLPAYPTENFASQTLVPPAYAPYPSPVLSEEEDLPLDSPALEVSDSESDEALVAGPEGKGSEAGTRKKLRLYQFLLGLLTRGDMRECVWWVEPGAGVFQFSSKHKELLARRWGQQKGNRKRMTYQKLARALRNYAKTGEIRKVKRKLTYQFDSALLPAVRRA
In short: as §1

ELK3 = biological target: T6, ELK3 (Homo sapiens, UniProt P41970 1-407); settings: protein: recombinant; tags: N-terminal GST; dsDNA, one strand shown
T6 sequence: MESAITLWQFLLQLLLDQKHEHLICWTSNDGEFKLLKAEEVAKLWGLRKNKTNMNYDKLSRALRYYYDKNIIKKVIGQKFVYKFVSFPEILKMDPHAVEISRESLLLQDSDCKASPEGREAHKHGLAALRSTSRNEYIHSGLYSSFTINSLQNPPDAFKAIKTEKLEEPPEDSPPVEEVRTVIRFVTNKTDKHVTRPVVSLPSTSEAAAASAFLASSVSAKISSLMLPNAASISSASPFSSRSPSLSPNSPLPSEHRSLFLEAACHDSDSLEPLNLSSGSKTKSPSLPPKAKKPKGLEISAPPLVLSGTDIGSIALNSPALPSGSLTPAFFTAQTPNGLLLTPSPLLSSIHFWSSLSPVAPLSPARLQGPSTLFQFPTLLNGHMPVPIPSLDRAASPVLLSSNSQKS
In short: as §1

FEV = biological target: T7, FEV (Homo sapiens, UniProt Q99581 1-238); settings: protein: recombinant; tags: N-terminal GST; dsDNA, one strand shown
T7 sequence: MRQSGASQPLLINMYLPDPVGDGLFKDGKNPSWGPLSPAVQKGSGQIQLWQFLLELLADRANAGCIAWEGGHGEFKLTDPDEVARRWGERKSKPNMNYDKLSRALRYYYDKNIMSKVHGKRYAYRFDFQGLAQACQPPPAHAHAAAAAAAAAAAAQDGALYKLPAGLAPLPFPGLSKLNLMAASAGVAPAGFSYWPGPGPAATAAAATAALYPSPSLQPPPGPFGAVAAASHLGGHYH
In short: as §1

ETV5 = ETV5 (Homo sapiens, UniProt P41161 1-510); settings: protein: recombinant; tags: N-terminal GST; dsDNA, one strand shown
Sequence of ETV5 (P41161 whole entry): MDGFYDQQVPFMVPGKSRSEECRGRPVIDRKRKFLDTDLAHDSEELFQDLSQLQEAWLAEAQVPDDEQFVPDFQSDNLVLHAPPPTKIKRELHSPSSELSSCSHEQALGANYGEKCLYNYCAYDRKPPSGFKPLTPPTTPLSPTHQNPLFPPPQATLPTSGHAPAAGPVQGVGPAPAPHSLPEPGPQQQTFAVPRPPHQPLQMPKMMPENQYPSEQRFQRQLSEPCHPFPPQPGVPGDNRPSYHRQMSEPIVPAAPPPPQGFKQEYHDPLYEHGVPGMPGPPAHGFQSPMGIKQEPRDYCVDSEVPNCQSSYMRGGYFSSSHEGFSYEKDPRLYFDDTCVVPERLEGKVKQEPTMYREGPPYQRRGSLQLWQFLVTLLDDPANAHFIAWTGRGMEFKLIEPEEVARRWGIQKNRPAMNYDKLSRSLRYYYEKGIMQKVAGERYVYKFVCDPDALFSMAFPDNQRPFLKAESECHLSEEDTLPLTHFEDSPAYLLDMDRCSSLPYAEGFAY
In short: as §1

HSF1 = HSF1 (Homo sapiens, UniProt Q00613 1-529); settings: protein: recombinant; tags: N-terminal GST; chain copies: 3; dsDNA, one strand shown
Sequence of HSF1 (Q00613 whole entry): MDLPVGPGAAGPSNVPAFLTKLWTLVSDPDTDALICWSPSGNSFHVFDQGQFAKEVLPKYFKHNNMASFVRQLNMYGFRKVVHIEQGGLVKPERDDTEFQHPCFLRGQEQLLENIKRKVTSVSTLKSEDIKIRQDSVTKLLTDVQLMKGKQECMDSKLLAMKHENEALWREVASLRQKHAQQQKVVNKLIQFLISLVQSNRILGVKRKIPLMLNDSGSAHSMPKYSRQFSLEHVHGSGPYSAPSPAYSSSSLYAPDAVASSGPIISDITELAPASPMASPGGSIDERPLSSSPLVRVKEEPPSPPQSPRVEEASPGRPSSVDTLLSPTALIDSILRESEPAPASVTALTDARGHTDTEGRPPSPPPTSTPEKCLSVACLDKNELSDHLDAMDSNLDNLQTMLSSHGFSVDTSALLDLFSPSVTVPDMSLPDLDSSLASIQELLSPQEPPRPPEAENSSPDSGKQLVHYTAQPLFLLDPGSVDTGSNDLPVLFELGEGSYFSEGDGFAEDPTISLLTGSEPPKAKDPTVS
In short: as §1

SPIC = biological target: T8, SPIC (Homo sapiens, UniProt Q8N5J4 1-248); settings: protein: recombinant; tags: N-terminal GST; dsDNA, one strand shown
T8 sequence: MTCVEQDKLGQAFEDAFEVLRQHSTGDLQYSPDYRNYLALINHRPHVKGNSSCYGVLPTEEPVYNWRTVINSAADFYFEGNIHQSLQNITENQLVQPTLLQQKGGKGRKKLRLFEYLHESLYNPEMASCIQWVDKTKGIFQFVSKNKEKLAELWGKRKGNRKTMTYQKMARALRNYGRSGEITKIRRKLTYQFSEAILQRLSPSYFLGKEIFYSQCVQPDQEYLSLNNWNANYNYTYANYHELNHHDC
In short: as §1

ELF4 = ELF4 (Homo sapiens, UniProt Q99607 1-663); settings: protein: recombinant; tags: N-terminal GST; dsDNA, one strand shown
Sequence of ELF4 (Q99607 whole entry): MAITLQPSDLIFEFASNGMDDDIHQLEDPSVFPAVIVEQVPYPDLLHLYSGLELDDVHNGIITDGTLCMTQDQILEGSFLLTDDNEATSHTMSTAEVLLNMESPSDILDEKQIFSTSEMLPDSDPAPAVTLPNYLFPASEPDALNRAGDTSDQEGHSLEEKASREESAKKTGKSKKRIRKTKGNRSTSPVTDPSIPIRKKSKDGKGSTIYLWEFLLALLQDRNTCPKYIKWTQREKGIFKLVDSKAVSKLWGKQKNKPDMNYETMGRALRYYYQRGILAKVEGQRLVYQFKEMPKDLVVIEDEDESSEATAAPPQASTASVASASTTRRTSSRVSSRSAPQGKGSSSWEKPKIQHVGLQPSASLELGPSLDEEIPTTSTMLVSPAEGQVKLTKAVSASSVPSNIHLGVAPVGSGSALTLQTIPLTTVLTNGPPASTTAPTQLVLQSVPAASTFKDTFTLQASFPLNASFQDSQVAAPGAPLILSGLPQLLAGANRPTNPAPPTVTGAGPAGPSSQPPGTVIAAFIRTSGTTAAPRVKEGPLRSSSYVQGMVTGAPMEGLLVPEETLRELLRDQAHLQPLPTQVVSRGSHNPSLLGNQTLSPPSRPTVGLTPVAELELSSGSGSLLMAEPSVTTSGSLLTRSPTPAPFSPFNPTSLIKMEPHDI
In short: as §1

ELK4 = biological target: T9, ELK4 (Homo sapiens, UniProt P28324-2 1-405); settings: protein: recombinant; tags: N-terminal GST; dsDNA, one strand shown
T9 sequence: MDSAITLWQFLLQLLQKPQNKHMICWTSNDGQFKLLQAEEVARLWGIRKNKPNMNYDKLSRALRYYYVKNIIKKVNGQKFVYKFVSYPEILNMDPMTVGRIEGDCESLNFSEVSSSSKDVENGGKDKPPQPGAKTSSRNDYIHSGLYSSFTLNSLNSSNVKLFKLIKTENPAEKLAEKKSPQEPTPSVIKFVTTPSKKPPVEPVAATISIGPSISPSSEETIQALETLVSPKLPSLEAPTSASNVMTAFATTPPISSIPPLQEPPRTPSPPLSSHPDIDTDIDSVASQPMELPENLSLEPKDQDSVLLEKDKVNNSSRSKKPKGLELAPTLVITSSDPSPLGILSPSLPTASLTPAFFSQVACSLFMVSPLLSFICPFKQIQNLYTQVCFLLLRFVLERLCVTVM
In short: as §1

ETV2 = biological target: T10, ETV2 (Homo sapiens, UniProt O00321 1-342); settings: protein: recombinant; tags: N-terminal GST; dsDNA, one strand shown
T10 sequence: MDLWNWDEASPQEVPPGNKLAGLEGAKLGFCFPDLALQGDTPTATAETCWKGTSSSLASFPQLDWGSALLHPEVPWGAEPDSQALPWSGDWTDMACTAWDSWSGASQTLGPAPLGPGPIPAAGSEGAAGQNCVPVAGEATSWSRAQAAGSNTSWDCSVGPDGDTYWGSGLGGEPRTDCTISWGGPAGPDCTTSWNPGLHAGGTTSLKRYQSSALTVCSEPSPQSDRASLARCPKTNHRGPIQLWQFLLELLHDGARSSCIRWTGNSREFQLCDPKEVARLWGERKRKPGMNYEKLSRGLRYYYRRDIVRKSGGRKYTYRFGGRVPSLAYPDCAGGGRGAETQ
In short: as §1

ELF3 = biological target: T11, ELF3 (Homo sapiens, UniProt P78545 1-371); settings: protein: recombinant; tags: N-terminal GST; dsDNA, one strand shown
T11 sequence: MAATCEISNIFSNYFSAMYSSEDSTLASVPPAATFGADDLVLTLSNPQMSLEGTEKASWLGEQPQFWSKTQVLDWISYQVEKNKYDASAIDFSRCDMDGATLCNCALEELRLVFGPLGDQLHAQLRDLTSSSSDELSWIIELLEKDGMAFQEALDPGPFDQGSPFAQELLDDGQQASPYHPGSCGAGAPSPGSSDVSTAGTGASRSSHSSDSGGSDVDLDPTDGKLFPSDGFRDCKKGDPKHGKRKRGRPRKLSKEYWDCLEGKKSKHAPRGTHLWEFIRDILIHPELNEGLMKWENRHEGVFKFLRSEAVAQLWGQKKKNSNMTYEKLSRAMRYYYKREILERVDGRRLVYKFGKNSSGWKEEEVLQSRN
In short: as §1

ETV1 = ETV1 (Homo sapiens, UniProt P50549 1-477); settings: protein: recombinant; tags: N-terminal GST; dsDNA, one strand shown
Sequence of ETV1 (P50549 whole entry): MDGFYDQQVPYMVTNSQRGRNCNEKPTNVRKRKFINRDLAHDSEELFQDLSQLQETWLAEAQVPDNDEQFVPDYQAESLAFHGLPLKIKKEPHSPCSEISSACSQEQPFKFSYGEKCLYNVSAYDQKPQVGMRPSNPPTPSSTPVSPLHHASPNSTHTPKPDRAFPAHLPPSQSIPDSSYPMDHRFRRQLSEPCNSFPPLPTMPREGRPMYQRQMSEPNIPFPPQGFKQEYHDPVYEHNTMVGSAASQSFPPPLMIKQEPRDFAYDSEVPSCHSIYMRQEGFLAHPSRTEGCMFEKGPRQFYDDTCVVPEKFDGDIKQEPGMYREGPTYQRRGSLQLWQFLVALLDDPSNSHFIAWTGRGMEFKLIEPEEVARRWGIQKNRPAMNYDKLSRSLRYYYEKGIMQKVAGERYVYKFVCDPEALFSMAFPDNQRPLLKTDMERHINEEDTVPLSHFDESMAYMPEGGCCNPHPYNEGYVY
In short: as §1

## TCCGTC
FLI1
  binding signal: 1.24 fold enrichment (6-mer frequency, TF over GST control)
ELK1
  binding signal: 1.43 fold enrichment (6-mer frequency, TF over GST control)
GABPA
  binding signal: 1.29 fold enrichment (6-mer frequency, TF over GST control)
ERG
  binding signal: 1.49 fold enrichment (6-mer frequency, TF over GST control)
ELF1
  binding signal: 1.36 fold enrichment (6-mer frequency, TF over GST control)
EHF
  binding signal: 1.41 fold enrichment (6-mer frequency, TF over GST control)
SPI1
  binding signal: 1.28 fold enrichment (6-mer frequency, TF over GST control)
SPIB
  binding signal: 1.56 fold enrichment (6-mer frequency, TF over GST control)
ELK3
  binding signal: 1.47 fold enrichment (6-mer frequency, TF over GST control)
FEV
  binding signal: 1.38 fold enrichment (6-mer frequency, TF over GST control)
ETV5
  binding signal: 1.31 fold enrichment (6-mer frequency, TF over GST control)
HSF1
  binding signal: 1.04 fold enrichment (6-mer frequency, TF over GST control)
SPIC
  binding signal: 1.38 fold enrichment (6-mer frequency, TF over GST control)
ELF4
  binding signal: 1.42 fold enrichment (6-mer frequency, TF over GST control)
ELK4
  binding signal: 1.3 fold enrichment (6-mer frequency, TF over GST control)
ETV2
  binding signal: 1.35 fold enrichment (6-mer frequency, TF over GST control)
ELF3
  binding signal: 1.27 fold enrichment (6-mer frequency, TF over GST control)
ETV1
  binding signal: 1.42 fold enrichment (6-mer frequency, TF over GST control)
